An excerpt weighted towards active compounds, which were near 17% of everything screened.
HT1080NT lethal = kills 2HG-producing HT-1080-NT fibrosarcoma cells. HT-1080-NT fibrosarcoma viability, CellTiter-Glo ATP luminescence, 48 h. Potency, µM (series often up to 46.1 µM), usual class: cytotoxic. 360,000 tested, 1.6% active. AID 686970;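 further: NT is the 2HG producing partner of a matched IDH1 knockdown line; nearly all actives have a fitted effect of over 55% in size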
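Fibrosarcoma NT cells, 750 per well in 5% FBS RPMI, were exposed to compound for 48 hours. Viability: CellTiter-Glo luminescence.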
HT1080 IDH1KD tx = toxicity to HT-1080 IDH1 knockdown cells (counter line); AID 686971; 360,000 tested, 2% active; HT-1080 IDH1 knockdown viability, ATP luminescence, 48 h; Potency, µM (highest dose often 46.1 µM), most hits filed as cytotoxic
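CellTiter-Glo luminescence after 48 h compound exposure at 37 degrees C of IDH1-knockdown HT-1080 cells in 5% FBS RPMI. %Activity scaled between DMSO wells and cell-free media wells, with curves fitted and assigned curve classes.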
TDP1 cell noCPT = qHTS for Inhibitors of human tyrosyl-DNA phosphodiesterase 1 (TDP1): qHTS in cells in absence of CPT | 420,000 tested, 15% active | AID 686978, 2013 | Potency, µM (doses to about 46.2 µM), usual class: inhibitors | DT40 Tdp1-/- hTDP1 cells, no CPT, ATP luminescence, 48 h; further: nearly all actives have a fitted effect of over 55% in size
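Stably hTDP1-transfected Tdp1-null chicken DT40 cells were treated with library compounds minus camptothecin and grown for at least 48 hr at 37 °C, after which cellular ATP was quantified by luminescence.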
DT40 TDP1 CPT = DT40-hTDP1 cell growth loss with CPT; 420,000 tested, 12% active; AID 686979; Potency, µM (series often up to 46.2 µM), most hits filed as inhibitors; chicken DT40 Tdp1-/-;hTDP1 cells + 20 nM CPT, ATP luminescence, 48 h; further: nearly all actives have a fitted effect of over 55% in size
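Chicken DT40 Tdp1-/- cells complemented with human TDP1, 400 cells/well, exposed to compounds plus 20 nM camptothecin for at least 48 h at 37 C; viability read as ATP content by CellTiter-Glo luminescence.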
TGFb inhibitor = inhibitors of TGF-b signaling; HepG2 CAGA-GFP TGF-b/SMAD3 reporter, GFP fluorescence, 18 h; TGF-beta stimulated, 500 pg/mL final; Potency, µM (highest dose often 46.1 µM), actives largely listed as inhibitors; 410,000 tested, 1.2% active; AID 588855; further: nearly all actives have a fitted effect of over 65% in size
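Cell-based qHTS in HEPG2 carrying a CAGA-GFP Smad reporter; compounds added before 500 pg/mL final TGF-beta, 18 h incubation at 37 degrees C, GFP fluorescence quantified per cell by imaging cytometry.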
HepG2 viability = kills HepG2 cells in TGF-b inhibitor counter-screen; AID 588856; 410,000 tested, 0.76% active; Potency, µM (top dose mostly 46.1 µM), most hits filed as cytotoxic; HepG2 CAGA-GFP viability, ATP luminescence, 18 h
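CellTiter-Glo luminescence gave cytotoxicity after 18 hours at 37 degrees C. The cells were HepG2 CAGA-GFP in 1% FBS DMEM, stimulated with 500 pg/mL TGF-beta after compound addition. %Activity was normalised to no-cell wells (complete cell-killing) and DMSO (no toxicity), and curves were fitted and classified.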
Large screens that a line does not name were inactive. The call rests on the fitted dose curve; in most records, active means well fitted curve in the direction sought with a large enough effect; inconclusive means small, poorly fitted or top-dose-only effect, or another doubt; inactive means no such curve, though single readings can be large; an effect the other way counts as inactive or inconclusive.

CCc1nn(CC(=O)Nc2ccc(NC(C)=O)cc2)c(=O)c2cc3sccc3n12	none (no result: HT1080NT lethal, HT1080 IDH1KD tx)
C=CCc1cccc(/C=N/NC(=O)C[n+]2ccccc2)c1O	HT1080NT lethal inconclusive, HT1080 IDH1KD tx inconclusive, TDP1 cell noCPT inconclusive, DT40 TDP1 CPT inconclusive
CCc1ccc(CNC(=O)Cc2ccc(NC(=O)N3CCSc4ncccc43)cc2)cc1	TDP1 cell noCPT 23µM, DT40 TDP1 CPT 26µM (no result: HT1080NT lethal, HT1080 IDH1KD tx)
CCc1cccc(CC)c1NC(=S)/C(=C(\[O-])c1ccc(Cl)s1)[n+]1ccccc1	TDP1 cell noCPT 1.8µM, DT40 TDP1 CPT 2.3µM, TGFb inhibitor inconclusive
COC1=C(Nc2ccccc2)C(=O)c2ccccc2C1=O	HT1080NT lethal inconclusive, HT1080 IDH1KD tx 13µM, TDP1 cell noCPT 12µM, DT40 TDP1 CPT 12µM, TGFb inhibitor 16µM
CSc1ncccc1C(=O)OCC(=O)c1[nH]c(C)c(C(C)=O)c1C	TDP1 cell noCPT inconclusive, DT40 TDP1 CPT 18µM
O=[N+]([O-])c1c(NCc2ccco2)ccc2nonc12	none
O=C(OCc1cc(=O)n2ccsc2n1)c1ccc(OC(F)F)cc1	none
c1cc(CNC23CC4CC(CC(C4)C2)C3)ccn1	none
CC1(C(=O)NS(=O)(=O)C2CC2)CCCN(C(=O)c2ccc3c(c2)OCO3)C1 (configuration not stated)	HT1080NT lethal inconclusive, HT1080 IDH1KD tx inconclusive, TDP1 cell noCPT 5.8µM, DT40 TDP1 CPT 7.3µM
COC(=O)c1ccc(NC(=O)CC2C(=O)N(c3ccccc3)C(=O)N2Cc2cccs2)cc1 (configuration not stated)	TDP1 cell noCPT 18µM, DT40 TDP1 CPT 16µM (no result: HT1080NT lethal, HT1080 IDH1KD tx)
CSCCC(C(=O)NC1CCCC1)n1c(-c2ccccn2)nc2ccccc21 (configuration not stated)	TDP1 cell noCPT inconclusive, DT40 TDP1 CPT inconclusive (no result: TGFb inhibitor, HepG2 viability)
COc1ccc(S(=O)(=O)N(C)C)cc1NC(=O)Cc1ccc(S(=O)(=O)N2CCOCC2)s1	TDP1 cell noCPT inconclusive, DT40 TDP1 CPT 13µM
CO/N=C1\CN(c2nc3c(cc2F)c(=O)c(C(=O)O)cn3C2CC2)CC1CN (configuration not stated)	TDP1 cell noCPT 4.6µM, DT40 TDP1 CPT 4.6µM (no result: HT1080NT lethal, HT1080 IDH1KD tx, TGFb inhibitor, HepG2 viability)
COC(=O)CNC(c1ccccc1)c1cc(Br)ccc1NC(=O)OCc1ccccc1 (configuration not stated)	TDP1 cell noCPT inconclusive
CCN(CC)c1ccc(-n2nc3cc(C)c(NC(=O)c4ccccc4C)cc3n2)c(C)c1	TDP1 cell noCPT 21µM, DT40 TDP1 CPT 16µM (no result: HT1080NT lethal, HT1080 IDH1KD tx)
COCCn1c(-c2ccc3ccccc3c2)nc2c1c(=O)[nH]c(=O)n2CC(C)C	TDP1 cell noCPT 23µM, DT40 TDP1 CPT inconclusive, TGFb inhibitor inconclusive
CCc1ccc(NC(=O)c2cnc(SC)nc2C)cc1	DT40 TDP1 CPT inconclusive
COc1ccccc1/C=N/NC(=O)COCC(=O)N/N=C/c1ccccc1OC	none
Cc1ccccc1C(=O)N1[C@@H](C(C)C)COc2cc(Br)ccc2S1(=O)=O	TDP1 cell noCPT inconclusive, DT40 TDP1 CPT inconclusive, TGFb inhibitor inconclusive
CC(C)(C)c1ccc(-n2ncc3c2CCCC3NC(=O)c2ccncc2)cc1 (configuration not stated)	TDP1 cell noCPT 10µM, DT40 TDP1 CPT 12µM, TGFb inhibitor inconclusive
O=C(c1ccc(Cl)cc1)N1CCN(c2ncccn2)CC1	none
[O-]C(=C(C(=S)Nc1cccc2ccccc12)[n+]1cccc(CO)c1)c1ccc(Cl)s1	DT40 TDP1 CPT inconclusive
CN1CC(c2ccccc2)C2(SC(=S)N(Cc3ccco3)C2=O)C12C(=O)Nc1ccccc12 (configuration not stated)	HT1080NT lethal inconclusive, HT1080 IDH1KD tx inconclusive, TDP1 cell noCPT 11.2µM, TGFb inhibitor inconclusive
Cc1nc(NCCc2ccc(O)cc2)c2nnn(Cc3ccccc3)c2n1	HT1080NT lethal inconclusive, HT1080 IDH1KD tx inconclusive, TDP1 cell noCPT 15µM, DT40 TDP1 CPT inconclusive
Cc1cc(C(=O)COc2ccc(-c3nnco3)cc2)c(C)n1Cc1ccccc1	HT1080NT lethal inconclusive, HT1080 IDH1KD tx inconclusive, TDP1 cell noCPT inconclusive, DT40 TDP1 CPT inconclusive
CCc1ccc2oc(C(=O)N(Cc3ccc(N(C)C)cc3)Cc3ccco3)c(C)c2c1	TDP1 cell noCPT 16µM, DT40 TDP1 CPT 0.73µM (no result: HT1080NT lethal, HT1080 IDH1KD tx, TGFb inhibitor)
O=C(Cc1ccccc1)N/N=C/c1cc(Br)cc(Br)c1O	HT1080 IDH1KD tx inconclusive, TDP1 cell noCPT inconclusive, DT40 TDP1 CPT inconclusive
CCOCCCN1C(=O)CN(C2CCCCCC2)C(=O)C1c1ccc(OC)cc1 (configuration not stated)	TDP1 cell noCPT inconclusive, DT40 TDP1 CPT 7.9µM
CC1(C(=O)NS(=O)(=O)C2CC2)CCCN(C(=O)c2c(F)cccc2F)C1 (configuration not stated)	TDP1 cell noCPT 4.6µM, DT40 TDP1 CPT 5.2µM
COc1cc(=O)n2c(c1C(=O)NCc1ccc3c(c1)OCO3)CCN(C(=O)c1cccc(F)c1)CC2	none (no result: HT1080NT lethal, HT1080 IDH1KD tx, TGFb inhibitor, HepG2 viability)
O=C1NC(=O)C2C1C(c1cccs1)NN2Cc1ccccc1 (configuration not stated)	TDP1 cell noCPT 29µM, DT40 TDP1 CPT 29µM
COc1cc(C(=O)OCC(=O)N2CCC(Cc3ccccc3)CC2)cc(OC)c1OC	TDP1 cell noCPT 16µM, DT40 TDP1 CPT inconclusive
c1ccc(CN(Cc2ccccc2)c2ncnc3c2nnn3Cc2ccccc2)cc1	none
O=C(c1ccc2ncsc2c1)N1CCN(c2ccc(O)cc2)CC1	TDP1 cell noCPT 21µM, DT40 TDP1 CPT inconclusive
O=C(CSc1nc(=O)[nH]c2c1CCCC2)Nc1cc(C(F)(F)F)cc(C(F)(F)F)c1	TDP1 cell noCPT 23.1µM, DT40 TDP1 CPT 18.4µM
CSc1ccc(/C=N/NC(=O)COc2ccc(Br)cc2Cl)cc1	TDP1 cell noCPT inconclusive
O=C(NCc1cccc(C(F)(F)F)c1)c1ccc2c(c1)OCCO2	none
O=C(CCN1CCN(Cc2ccccc2)CC1)NNC(=O)Nc1cccc([N+](=O)[O-])c1	none

Compound activity as filed in PubChem BioAssay.
